From PubChem BioAssay AID2283112 (EPA ToxCast)
Records with an inconclusive call do not appear. Activity calls are given as the source filed them. How the source made its calls: active means hit-call score of the fitted dose curve at least 0.9, where 1 is the maximum; inconclusive means response in the unintended direction; inactive means score below 0.9.

target: rat CYP1A1, Cyp1a1 (gene 24296) (UniProt P00185); assay: NVS_ADME_rCYP1A1: NovaScreen (NVS) CYP450-related Enzyme Activity (ADME) Assay for rat CYP1A1
Sequence (P00185 whole entry, looked up): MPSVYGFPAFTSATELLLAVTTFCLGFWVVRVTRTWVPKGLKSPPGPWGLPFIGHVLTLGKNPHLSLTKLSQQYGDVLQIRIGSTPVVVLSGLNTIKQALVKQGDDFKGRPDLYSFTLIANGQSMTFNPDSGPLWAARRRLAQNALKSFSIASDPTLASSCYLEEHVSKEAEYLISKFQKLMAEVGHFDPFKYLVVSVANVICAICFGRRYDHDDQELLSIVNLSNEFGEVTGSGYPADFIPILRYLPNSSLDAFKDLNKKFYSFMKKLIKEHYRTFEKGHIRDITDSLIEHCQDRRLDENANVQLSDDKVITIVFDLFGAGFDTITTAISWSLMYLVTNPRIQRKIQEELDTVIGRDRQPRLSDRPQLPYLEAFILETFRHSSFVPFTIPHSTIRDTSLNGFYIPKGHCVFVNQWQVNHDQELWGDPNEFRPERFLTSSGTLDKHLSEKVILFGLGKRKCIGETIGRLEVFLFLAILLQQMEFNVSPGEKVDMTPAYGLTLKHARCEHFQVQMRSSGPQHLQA
Experimental: NVS_ADME_rCYP1A1 is a biochemical, single-readout assay that uses extracted gene-proteins from baculovirus-insect cells in a cell-free assay. Measurements were taken 1 hour after chemical dosing in a 96-well plate.NVS_ADME_rCYP1A1 is one of one assay component(s) measured or calculated from the NVS_ADME_rCYP1A1 assay. It is designed to make measurements of enzyme activity, a form of enzyme reporter, as detected with fluorescence intensity signals by Fluorescence technology.Data from the assay component NVS_ADME_rCYP1A1 was analyzed into 1 assay endpoint. This assay endpoint, NVS_ADME_rCYP1A1, was analyzed in the positive analysis fitting direction relative to Acetonitrile as the negative control and baseline of activity. Using a type of enzyme reporter, loss-of-signal activity can be used to understand changes in the enzymatic activity as they relate to the gene Cyp1a1. Furthermore, this assay endpoint can be referred to as a primary readout, because this assay has produced multiple assay endpoints where this one serves a enzymatic activity function. To generalize the intended target to other relatable targets, this assay endpoint is annotated to the cyp intended target family, where the subfamily is xenobiotic metabolism.
Binding assays used specific radioligands (tritiated, iodinated) with non-radioactive competitive displacement ligands in agonist or antagonist protocols (as indicated) and various reference compounds and inhibitors to titrate specific binding to receptors and transporters. Most enzyme assays (CYPs, kinases, phosphatases, proteases, HDACs) used recombinant protein and specific substrates (fluorescence mostly, some colorimetric and radioactive) and inhibitors, followed by a biochemical separation of substrate and product. All assays for the biochemical HTS were initially run in duplicate at a single concentration (10 uM for CYP450 assays and 25 uM for all others). Assay-chemical combinations meeting a pre-defined threshold (e.g., 30% inhibition and other criteria defined below) were then run in singleton concentration-response format with maximum concentration of 20 uM for CYPs and 50 uM for all others. Each assay was run with positive and negative controls, and concurrent controls on every plate. The follow-up (secondary) screen tested active chemical-pairs in concentration series, as well as a few additional assays not tested in the primary screen, some selected negative inactives, and several cases re-run in the concentration series for confirmatory purposes.

Which outcome does the source give for `CCOP(=S)(OCC)SCn1c(=O)oc2cc(Cl)ccc21` here?
Its outcome is “inactive”.

Which AC50 does the source give for `CCOP(=S)(OCC)Oc1ccc([N+](=O)[O-])cc1` here?
The AC50 was 7.95 µM (active).

With `CC(C)(C)C(=O)C(Oc1ccc(Cl)cc1)n1cncn1` (stereo not given) as the molecule, how does the AC50 read?
The AC50 was 16.9 µM (active).

For `CCCN(CCOc1c(Cl)cc(Cl)cc1Cl)C(=O)n1ccnc1`, which AC50 is on record?
Its AC50 is 2.23 µM (active).

How did the outcome turn out when `COc1nc(C)nc(NC(=O)NS(=O)(=O)c2ccccc2Cl)n1` was run?
The outcome was “inactive”.

With `CC[C@H](C)[C@H]1O[C@]2(C=C[C@@H]1C)C[C@@H]1C[C@@H](C/C=C(\C)[C@@H](O[C@H]3C[C@H](OC)[C@@H](O[C@H]4C[C@H](OC)[C@@H](NC)[C@H](C)O4)[C@H](C)O3)[C@@H](C)/C=C/C=C3\CO[C@@H]4[C@H](O)C(C)=C[C@@H](C(=O)O1)[C@]34O)O2` as the molecule, how does the outcome read?
The outcome was “inactive”.

How did the outcome turn out when `COP(=S)(OC)SCn1nnc2ccccc2c1=O` was run?
Its outcome is “inactive”.

With `COP(=S)(OC)Oc1ccc([N+](=O)[O-])cc1` as the molecule, how does the outcome read?
The outcome was “inactive”.

Which outcome does the source give for `COP(=S)(OC)Oc1ccc([N+](=O)[O-])c(C)c1` here?
Its outcome is “inactive”.

With `CC[C@H](C)[C@H]1O[C@]2(C=C[C@@H]1C)C[C@@H]1C[C@@H](C/C=C(\C)[C@@H](O[C@H]3C[C@H](OC)[C@@H](O[C@H]4C[C@H](OC)[C@@H](O)[C@H](C)O4)[C@H](C)O3)[C@@H](C)/C=C/C=C3\CO[C@@H]4[C@H](O)C(C)=C[C@@H](C(=O)O1)[C@]34O)O2` (tested in a mixture with another compound) as the molecule, how does the outcome read?
The outcome was “inactive”.
